PubChem BioAssay (EPA / NIEHS)
The source made the active and inactive calls. Rule for the calls: active = hit-call score of the fitted dose curve at least 0.9, where 1 is the maximum; inactive = score below 0.9.

What was measured:
[1] = read-out: Low-density lipoprotein receptor (LDLR), LDLR (gene 3949); assay: BSK_CASM3C_LDLR: BioMAP Diversity Plus: CASM3C Assay for Low-density lipoprotein receptor (LDLR) Biomarker Activity (AID 2283045); conditions: primary human coronary artery smooth muscle cells; actives raise or lower the signal;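 note: LDLR protein level on the cell surface quantified by ELISA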
[2] = read-out: Monocyte Chemoattractant Protein-1 (MCP1), CCL2 (gene 6347); assay: BSK_CASM3C_MCP1: BioMAP Diversity Plus: CASM3C Assay for Monocyte Chemoattractant Protein-1 (MCP1) Biomarker Activity (AID 2283046); conditions: primary human coronary artery smooth muscle cells; actives raise or lower the signal;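 note: MCP-1 level quantified by ELISA 24 h after dosing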
[3] = BSK_CASM3C_Proliferation: Cell Proliferation Assessment in the BioMAP Diversity Plus: CASM3C Assay (AID 2283047); conditions: primary human coronary artery smooth muscle cells;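 note: sulforhodamine B total protein stain as relative cell number at 560 nm; sub-confluent cells exposed 48 h before staining; fitted both ways against DMSO so gain or loss of cell number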
[4] = read-out: Monokine induced gamma interferon (MIG), CXCL9 (gene 4283); assay: BSK_CASM3C_MIG: BioMAP Diversity Plus: CASM3C Assay for Monokine induced gamma interferon (MIG) Biomarker Activity (AID 2283048); conditions: primary human coronary artery smooth muscle cells; actives raise or lower the signal;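 note: MIG protein level measured by ELISA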
[5] = read-out: serum amyloid A (SAA), SAA1 (gene 6288); assay: BSK_CASM3C_SAA: BioMAP Diversity Plus: CASM3C Assay for serum amyloid A (SAA) Biomarker Activity (AID 2283049); conditions: primary human coronary artery smooth muscle cells; actives raise or lower the signal;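 note: SAA protein level quantified by ELISA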
[6] = BSK_CASM3C_SRB: Viability Assessment in the BioMAP Diversity Plus: CASM3C Assay (AID 2283050); conditions: primary human coronary artery smooth muscle cells;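 note: total protein by SRB staining as cytotoxicity measure in parallel cultures; cells exposed to compound for 24 h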
[7] = read-out: Thrombomodulin, THBD (gene 7056); assay: BSK_CASM3C_Thrombomodulin: BioMAP Diversity Plus: CASM3C Assay for Thrombomodulin Biomarker Activity (AID 2283051); conditions: primary human coronary artery smooth muscle cells; actives raise or lower the signal;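 note: thrombomodulin protein level measured by ELISA 24 h after dosing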
[8] = read-out: Tissue Factor, F3 (gene 2152); assay: BSK_CASM3C_TissueFactor: BioMAP Diversity Plus: CASM3C Assay for Tissue Factor Biomarker Activity (AID 2283052); conditions: primary human coronary artery smooth muscle cells; actives raise or lower the signal;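 note: cell surface tissue factor protein level read by ELISA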
[9] = read-out: Interferon-gamma inducible Protein 10 (IP10), CXCL10 (gene 3627); assay: BSK_hDFCGF_IP10: BioMAP Diversity Plus: hDFCGF Assay for Interferon-gamma inducible Protein 10 (IP10) Biomarker Activity (AID 2283053); conditions: primary human foreskin fibroblasts; actives raise or lower the signal
In short: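 Human foreskin fibroblast primary cells (hDFCGF system) were dosed with chemical and assayed at 24 h; IP-10 measured by ELISA. Activity fitted bidirectionally relative to DMSO negative control as baseline.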

[10] = read-out: Urokinase-type plasminogen activator receptor (uPAR), PLAUR (gene 5329); assay: BSK_CASM3C_uPAR: BioMAP Diversity Plus: CASM3C Assay for Urokinase-type plasminogen activator receptor (uPAR) Biomarker Activity (AID 2283054); conditions: primary human coronary artery smooth muscle cells; actives raise or lower the signal;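 note: cell-surface uPAR protein level quantified by ELISA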

Measured: AC50

N#CCCC(Br)(C#N)CBr (centres undefined)
active: [1] 12.2 µM | [2] 20 µM | [3] 3.93 µM | [4] 33.8 µM | [5] 11.8 µM | [6] 20 µM | [7] 20 µM | [8] 12.7 µM | [9] 3.73 µM | [10] 15.6 µM

C#CCOC(=O)/C=C(C)/C=C/CC(C)CCCC(C)C (centres undefined)
inactive: [1] | [2] | [3] | [4] | [5] | [6] | [7] | [9] | [10]
active: [8] 4.03 µM

O=C(O)COc1cc(Cl)c(Cl)cc1Cl
inactive: [1] | [2] | [3] | [4] | [5] | [6] | [7] | [9] | [10]
active: [8] 5.98 µM

NC(=O)CCl
inactive: [1] | [2] | [3] | [4] | [5] | [6] | [7] | [8] | [9] | [10]

CCOC(=O)C(SP(=S)(OC)OC)c1ccccc1 (centres undefined)
inactive: [1] | [2] | [4] | [5] | [6] | [9] | [10]
active: [3] 20 µM | [7] 20 µM | [8] 3.97 µM

CC(C)(C)c1ccccc1O
inactive: [1] | [2] | [3] | [4] | [5] | [6] | [7] | [8] | [9] | [10]

Oc1cc(Cl)c(Cl)cc1Cl
inactive: [1] | [2] | [4] | [5] | [6] | [8] | [10]
active: [3] 30.8 µM | [9] 20 µM

Cc1c([N+](=O)[O-])c(C)c([N+](=O)[O-])c(C(C)(C)C)c1[N+](=O)[O-]
inactive: [1] | [2] | [3] | [4] | [5] | [6] | [7] | [8] | [9] | [10]

COCC(=O)N(c1c(C)cccc1C)[C@H](C)C(=O)OC
inactive: [1] | [2] | [3] | [4] | [5] | [6] | [7] | [8] | [9] | [10]

OCCCCO
inactive: [1] | [2] | [3] | [4] | [5] | [6] | [7] | [8] | [9] | [10]

COc1ccccc1N
inactive: [1] | [2] | [3] | [4] | [5] | [6] | [7] | [8] | [9] | [10]

Cc1cc(Cl)ccc1N
inactive: [1] | [2] | [3] | [4] | [5] | [6] | [7] | [8] | [9] | [10]

CC(C=O)Cc1ccc2c(c1)OCO2 (centres undefined)
inactive: [1] | [2] | [3] | [4] | [5] | [6] | [7] | [8] | [9] | [10]

N#Cc1cccnc1
inactive: [1] | [2] | [3] | [4] | [5] | [6] | [7] | [8] | [9] | [10]

Nc1ccc(N)cc1
inactive: [1] | [2] | [3] | [4] | [5] | [6] | [7] | [8] | [9] | [10]

OCCN(CCO)CCO
inactive: [1] | [2] | [3] | [4] | [5] | [6] | [7] | [8] | [9] | [10]

O=S(=O)(C(Cl)(Cl)Cl)C(Cl)(Cl)Cl
inactive: [1] | [7]
active: [2] 2.28 µM | [3] 0.528 µM | [4] 3.13 µM | [5] 0.877 µM | [6] 1.54 µM | [8] 1.85 µM | [9] 2.92 µM | [10] 3.04 µM

CCOP(=S)(OCC)SCS(=O)(=O)C(C)(C)C
inactive: [1] | [2] | [3] | [4] | [5] | [6] | [7] | [8] | [9] | [10]

Cc1ccc2nc3sc(=O)sc3nc2c1
inactive: [1] | [2] | [3] | [4] | [5] | [6] | [7] | [8] | [9]
active: [10] 2.14 µM

CC(C)=CC1C(C(=O)OCc2cccc(Oc3ccccc3)c2)C1(C)C (centres undefined)
active: [7] 10.4 µM | [8] 9.79 µM
inactive: [1] | [2] | [3] | [4] | [5] | [6] | [9] | [10]

Oc1cccc(-c2ccccc2)c1
active: [2] 20 µM | [3] 34.4 µM | [6] 28.7 µM | [8] 20 µM
inactive: [1] | [4] | [5] | [7] | [9] | [10]

O=C(Cc1ccccc1)OCCc1ccccc1
inactive: [1] | [2] | [3] | [4] | [5] | [6] | [7] | [8] | [9] | [10]

OC(Cc1ccccc1Cl)(Cn1cncn1)C1(Cl)CC1 (centres undefined)
inactive: [1] | [2] | [3] | [4] | [5] | [6] | [7] | [8] | [9] | [10]

Oc1c(Br)cc(Br)cc1Br
inactive: [1] | [2] | [3] | [4] | [5] | [6] | [7] | [8] | [9] | [10]

O=C(N[C@H]1CN2CCC1CC2)c1ccc2c(c1)OCCO2
inactive: [1] | [2] | [3] | [4] | [5] | [6] | [7] | [8] | [9] | [10]

Nc1c(Oc2ccccc2)cc(O)c2c1C(=O)c1ccccc1C2=O
active: [9] 17 µM
inactive: [1] | [2] | [3] | [4] | [5] | [6] | [7] | [8] | [10]

C=CC(Cl)CCl (centres undefined)
active: [2] 0.0777 µM
inactive: [1] | [3] | [4] | [5] | [6] | [7] | [8] | [9] | [10]

O=S(=O)(c1ccc(Cl)cc1)c1cc(Cl)c(Cl)cc1Cl
inactive: [1] | [2] | [3] | [4] | [5] | [6] | [8] | [9]
active: [7] 8.36 µM | [10] 20 µM

CCCCCCCCCCCCN(C)C
inactive: [2] | [3] | [4] | [5] | [6] | [7] | [8] | [9] | [10]
active: [1] 26.7 µM

Cc1ccc(OP(=O)(Oc2ccc(C)cc2C)Oc2ccc(C)cc2C)c(C)c1
inactive: [1] | [2] | [3] | [4] | [5] | [6] | [7] | [8] | [9] | [10]

CCCCN(CCCC)C(=S)[S-].CCCCN(CCCC)C(=S)[S-].[Ni+2]
inactive: [1] | [2] | [3] | [4] | [5] | [6] | [7] | [8] | [9] | [10]

O=C(O)C1(c2ccc3c(c2)OC[C@H](Cc2ccc(-c4ccccc4)cc2)[C@H]3O)CCCC1
active: [3] 33.3 µM | [9] 7.31 µM | [10] 28 µM
inactive: [1] | [2] | [4] | [5] | [6] | [7] | [8]

CC(C)(COCC1CO1)COCC1CO1 (centres undefined)
inactive: [1] | [2] | [3] | [4] | [5] | [6] | [7] | [8] | [9] | [10]

Cc1cc(C)cc(C)c1
inactive: [1] | [2] | [3] | [4] | [5] | [6] | [7] | [8] | [9] | [10]
